Assay outcomes (PubChem)
Vaccinia mCherry: inhibitors of vaccinia virus infection (mCherry reporter signal); Vaccinia virus mCherry reporter infection, fluorescence; Potency, µM (series often up to 36.5 µM), usual class: inhibitors; 310,000 compounds, 0.63% hits; calls by dose curve; tested in A549 cells; also: nearly all actives have a fitted effect of over 35% in size
HCMV antiviral: inhibitors of human cytomegalovirus; 410,000 compounds, 4.5% hits; HFF cells, HCMV-luciferase reporter, 72 h; hits give low values; AID 1259415; activity change, negative = inhibition, % at 57.5 µM; in the data active = activity change below about -60%; inconclusive = no clear call, values can overlap the other calls; inactive = above about -39%
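Cell-based, HFFs, 1000 cells/well, 16 h 37C; cpds in DMSO + HCMV-luc, MOI 1 PFU/cell; 72 h 37C; OneGlo luminescence after 5 min RT; norm. to buffer vs Salinomycin 10uM.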
HCV inh: HCV inhibition; Huh7.5.1 HCVcc-Cre infection, luciferase reporter, 44 h; Potency, µM (titrated, usually from 41.8 µM), usual class: inhibitors; 340,000 compounds, 3.4% hits
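A cell-based infection assay in which seeded cells (1,000 per well) receive test compound after 4 h, are inoculated with HCVcc-Cre at approximately 0.5 moi, and are incubated 44 h before luminescence detection.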
Sm TGR block: inhibitors of Schistosoma mansoni thioredoxin glutathione reductase. Q962Y6. purified TGR, DTNB reduction, TNB absorbance 405 nm. Potency, µM (titrated, usually from 114 µM), hits mostly inhibitors. 360,000 compounds, 3% hits; also: nearly all actives have a fitted effect of over 60% in size
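Kinetic colorimetric format: TGR-catalysed, NADPH-driven DTNB reduction monitored via TNB absorbance. Enzyme dispensed at 20 nM; compound exposure 15 min at room temperature before reaction start.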
VACV Venus inh: inhibitors of vaccinia virus (Venus reporter); Vaccinia virus Venus reporter expression, fluorescence; 330,000 compounds, 0.46% hits; AID 720580; Potency, µM (top dose mostly 36.5 µM), actives largely listed as inhibitors; calls by dose curve; tested in A549 cells; also: nearly all actives have a fitted effect of over 30% in size
FMDV inh: foot and mouth disease virus antiviral activity; FMDV antiviral cell-based qHTS; Potency, µM (series often up to 57.9 µM), usual class: inhibitors; 410,000 compounds, 1.2% hits; calls by dose curve; tested in HEK293T cells; also: read-out not given here; nearly all actives have a fitted effect of over 45% in size
Large screens that a line does not name were inactive. Hits are enriched below; roughly 9.3% of the tested compounds scored in any of these assays. Unless noted, calls follow the shape of the dose curve; as a rule, active = well fitted curve in the direction sought with a large enough effect; inconclusive = small, poorly fitted or top-dose-only effect, or another doubt; inactive = no such curve, though single readings can be large; an effect the other way counts as inactive or inconclusive.

COc1ccc(Br)cc1/C=C/C(=O)c1ccc(NC(C)=O)cc1	Vaccinia mCherry 4.5µM, HCMV antiviral -98, HCV inh inconclusive, VACV Venus inh 5.6µM, FMDV inh 10µM
Cc1ccccc1NS(=O)(=O)c1ccc(C(=O)NCc2ccccc2CN2CCCC2)cc1	none (no result: HCV inh, Sm TGR block)
CCOc1ccc2oc(C(=O)NCc3ccccc3CN3CCCC3)c(C)c2c1	HCV inh 16µM, FMDV inh inconclusive (no result: Vaccinia mCherry, VACV Venus inh)
COc1ccc(OCCCC(=O)Nc2nccs2)cc1	HCMV antiviral inconclusive
CCOc1cc(/C=N/Nc2nc(C)cc(=O)[nH]2)ccc1O	none
Cc1noc(C)c1C(=O)OCC(=O)Nc1cccc(F)c1	HCMV antiviral inconclusive (no result: HCV inh, Sm TGR block)
O=C(Nc1cc(-c2ccccc2)nn1C1CCCCC1)c1ccc(Cl)cc1	HCV inh 2.5µM, FMDV inh inconclusive (no result: Sm TGR block)
Cc1cccc(NC(=O)CCn2cnc3ccccc3c2=O)c1	none (no result: HCV inh)
COc1cccc(OC)c1C(=O)Nc1ccc(-c2nc3ncccc3o2)cc1	Vaccinia mCherry inconclusive, VACV Venus inh inconclusive (no result: HCV inh)
O=c1cc(-c2ccc(F)cc2)oc2ccccc12	none (no result: Sm TGR block)
O=C(Nc1cccc([N+](=O)[O-])c1)c1ccc2c(c1)OCCO2	HCMV antiviral -107
O=c1[nH]c2cc3c(cc2cc1C(c1nnnn1C1CCCC1)N1CCSCC1)OCCO3 (configuration not stated)	HCMV antiviral -79
Cc1ccc(C(C)C)c(O)c1C(=O)O	HCMV antiviral -63, HCV inh inconclusive (no result: Sm TGR block)
CCn1c(=NC(=O)C2COc3ccccc3O2)sc2c(OC)ccc(OC)c21 (configuration not stated)	HCV inh 11µM (no result: Vaccinia mCherry, VACV Venus inh)
COc1ccccc1C(=O)NCc1ccc(-c2nc3ccccc3s2)cc1	HCMV antiviral -61, Sm TGR block inconclusive, FMDV inh inconclusive
CCC(C)C(NC(N)=O)C(=O)Nc1ccc(C(=O)OC)cc1 (configuration not stated)	none
C=CCN1C(=O)/C(=C/c2ccc3c(c2)CCCN3CCC)C(=O)NC1=S	Sm TGR block 8.9µM, FMDV inh 32µM
N=c1ccn2c(n1)OCC1C2O[C@@H](O)[C@H]1O (some centres not stated)	none (no result: Vaccinia mCherry, HCMV antiviral, HCV inh, Sm TGR block, VACV Venus inh)
CCOCCCNC(=O)CCc1ccc(-n2cnc3cccnc32)cc1	HCMV antiviral -67
O=C(Nc1c(F)c(F)c(F)c(F)c1F)c1ccc(Br)o1	none (no result: HCV inh, Sm TGR block)
Cc1ccccc1OCCCC(=O)Nc1nccs1	HCMV antiviral inconclusive, HCV inh 11.2µM (no result: FMDV inh)
COC(=O)c1ccc(CSc2nc3ccccc3c(=O)n2-c2ccccc2)o1	HCV inh inconclusive, FMDV inh inconclusive (no result: Vaccinia mCherry)
COc1ccc(C(=O)Nc2sc3c(c2C(=O)NCc2ccco2)CCCC3)cc1OC	HCV inh inconclusive
CCN(CC)S(=O)(=O)c1cccc(S(=O)(=O)c2cccc(S(=O)(=O)N(CC)CC)c2)c1	HCMV antiviral -69, HCV inh 11µM (no result: Vaccinia mCherry, VACV Venus inh)
CCC1CN(C(=O)N2CCC(C(=O)N3CCN(c4cccc(C)c4C)CC3)CC2)c2ccccc2O1 (configuration not stated)	FMDV inh inconclusive (no result: HCV inh)
CN1CCn2cnc(C(=O)N3CCN(c4ccccc4)CC3)c2C1=O	none (no result: HCV inh, Sm TGR block)
COC(=O)c1ccc(C(=O)Nc2nc3cc(N)c(C)cc3s2)cc1	HCMV antiviral inconclusive
CC(C)(C)c1cc(N2CCOCC2)n2ncc(-c3ccccc3)c2n1	HCV inh inconclusive (no result: Vaccinia mCherry, VACV Venus inh)
c1cncc(CNc2ccc3c(c2)OCO3)c1	Sm TGR block 15.8µM (no result: Vaccinia mCherry)
O=C(NCc1ccncc1)c1ccc(N2CCCC2)c([N+](=O)[O-])c1	HCMV antiviral -62
O=S(=O)(c1ccccc1F)N1CCN(CCc2ccccc2)CC1	HCMV antiviral -72, HCV inh inconclusive, FMDV inh inconclusive
CCN(c1ccc(OC)cc1)c1ncnc2nc[nH]c12	HCMV antiviral -88.2
COc1cc(C2NC(=O)N(C)C3=C2C(=O)N(c2ccccc2)C3)ccc1O (configuration not stated)	HCMV antiviral -97, Sm TGR block inconclusive (no result: HCV inh)
Cc1cccc(OCC(=O)N2CCN(Cc3cc(=O)n4nc(-c5ccccc5Cl)sc4n3)CC2)c1	none (no result: HCV inh)
COc1cccc(NC(=O)CN(C)C(=O)c2c(C)noc2C)c1	none
COc1ccc(C(=O)Nc2ccccc2Cc2ccccc2)c(OC)c1	Vaccinia mCherry inconclusive, HCMV antiviral -71, HCV inh 10µM
COc1ccc(/C=C/C(=O)Nc2ccc(C)cc2)cc1	VACV Venus inh inconclusive (no result: HCV inh)
CCN(CC)S(=O)(=O)c1ccc(N2CCCCC2)c(NC(=O)C2CCN(C(=O)c3ccc(F)cc3)CC2)c1	HCV inh inconclusive
COc1ccc(-c2csc3ncnc(N4CCN(c5cccc(OC)c5)CC4)c23)cc1	FMDV inh inconclusive
CN(CC(=O)NCc1ccc(Cl)cc1)S(=O)(=O)c1cccc2cccnc12	none
CC(=O)c1ccc(-c2nc3ccccc3n2C)o1	Sm TGR block 40µM
NC(=O)c1ccc(N=Cc2c(O)n(Cc3ccco3)c(=O)[nH]c2=O)cc1	Sm TGR block 39.8µM (no result: Vaccinia mCherry, VACV Venus inh)
COC(=O)C1CCN(CC(=O)NC(=O)Nc2ccccc2F)CC1	none (no result: Sm TGR block)
CCCCCC(=O)Nc1ccc(-c2csc(N)n2)cc1	Vaccinia mCherry inconclusive, HCV inh inconclusive, VACV Venus inh inconclusive
COc1ccc(/C=C/C(=O)Nc2ccc3nc4c(c(Nc5ccccc5OC)c3c2)CCCC4)cc1	HCMV antiviral -102 (no result: HCV inh)
CCc1ccc2[nH]c(=O)c(C(c3nnnn3Cc3ccccc3)N3CCOCC3)cc2c1 (configuration not stated)	none (no result: Vaccinia mCherry, VACV Venus inh)
CC(C)CCn1nnnc1C(c1ccc(N(C)C)cc1)N1CCN(C(=O)c2ccco2)CC1 (configuration not stated)	Sm TGR block 45µM
COc1cccc(C(=O)NCC(c2cccnc2)N2CCN(c3ccccc3OC)CC2)c1 (configuration not stated)	HCV inh inconclusive, FMDV inh 35µM (no result: HCMV antiviral)
Cc1cc(C)c2[nH]c(=O)c(C(c3nnnn3CC3CCCO3)N3CCC(C)CC3)cc2c1 (configuration not stated)	Sm TGR block 14µM (no result: Vaccinia mCherry, VACV Venus inh)
CC1CCCCC1NC(=O)COC(=O)c1ccc2c(c1Cl)C(=O)c1ccccc1C2=O (configuration not stated)	HCMV antiviral -74, HCV inh 25µM (no result: Vaccinia mCherry, VACV Venus inh)
O=C(COc1ccccc1)NC(=S)Nc1cccc(NC(=O)c2ccccc2Cl)c1	HCMV antiviral -64
COc1ccc(C(=O)CSc2nnc(-c3cccnc3)n2Cc2ccco2)cc1	Sm TGR block 56.2µM (no result: Vaccinia mCherry, VACV Venus inh)
COc1ccc(-n2c(CCC(=O)O)ccc2-c2ccc(F)cc2)c(OC)c1	Sm TGR block 44.7µM
CN(C)c1ccc(/C=C(\C#N)C(=O)c2ccccc2)cc1	HCMV antiviral -63 (no result: Vaccinia mCherry, VACV Venus inh)
O=Nc1c(-c2ccccc2)[nH]n(-c2ccccc2)c1=O	none
Cc1ccc(N(CC(=O)NC2CCCC2)C(=O)c2ccc(C)s2)cc1	HCV inh 11µM (no result: Vaccinia mCherry, Sm TGR block, VACV Venus inh)
COc1ccc(CC(=O)Nc2oc(-c3ccccc3)c(-c3ccccc3)c2C#N)cc1OC	HCV inh inconclusive
CCN=c1scc(C)n1/N=C/c1cc(Br)c(O)c(Br)c1	HCMV antiviral inconclusive, Sm TGR block inconclusive
CCc1ccc(N2C(=O)NC(=O)/C(=C\c3cc(C)n(-c4cc(C(=O)O)cc(C(=O)O)c4)c3C)C2=O)cc1	Sm TGR block 8.9µM
